{"source": "paper PMC7862700", "about": "“An all-to-all approach to the identification of sequence-specific readers for epigenetic DNA modifications on cytosine”", "test_in_all_cases": "DAPPL (digital affinity profiling via proximity ligation, sequencing); 10 mM Tris-HCl pH 7.5, 50 mM NaCl, 1 mM DTT, 4% glycerol, room temperature, 30 min; GST-TFs on glutathione beads, 16-mer random dsDNA library, 0.1% formaldehyde crosslink after washing; high values mean tight binding", "key": {"HSF1": {"biological_target": "HSF1 (Homo sapiens, UniProt Q00613 1-529)", "sequence (Q00613 whole entry, the tested form may be a part)": "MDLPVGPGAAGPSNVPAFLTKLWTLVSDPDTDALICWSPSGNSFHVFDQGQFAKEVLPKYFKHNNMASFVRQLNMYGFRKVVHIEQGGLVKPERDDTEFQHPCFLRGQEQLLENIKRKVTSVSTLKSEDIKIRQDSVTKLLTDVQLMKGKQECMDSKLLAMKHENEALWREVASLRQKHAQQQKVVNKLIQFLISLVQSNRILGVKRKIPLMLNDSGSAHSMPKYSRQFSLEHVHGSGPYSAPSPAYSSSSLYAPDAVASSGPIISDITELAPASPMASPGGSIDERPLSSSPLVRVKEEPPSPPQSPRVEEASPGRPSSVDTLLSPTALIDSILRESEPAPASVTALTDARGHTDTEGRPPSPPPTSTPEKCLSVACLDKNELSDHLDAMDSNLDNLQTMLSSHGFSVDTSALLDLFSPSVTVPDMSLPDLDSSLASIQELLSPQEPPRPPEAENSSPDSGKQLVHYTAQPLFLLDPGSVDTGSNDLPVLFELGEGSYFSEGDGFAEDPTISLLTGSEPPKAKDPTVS", "conditions": "protein: recombinant; tags: N-terminal GST; chain copies: 3; dsDNA, one strand shown", "procedure,_shortened": "(§1)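 Binding signal is each hexamer's read frequency for a factor divided by its frequency in the tag-only sample. The factors were GST-fused human transcription factors from yeast, captured on glutathione beads, DNA-barcoded and pooled with that sample. Pools were incubated with 200 nmole of a random double-stranded 16-mer DNA library in Tris/NaCl/DTT/glycerol buffer at room temperature for 30 min, then washed, crosslinked with 0.1% formaldehyde, proximity-ligated with BsaI/T4 ligase (1 h, 37 °C), PCR-amplified and sequenced on an Illumina NextSeq500.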"}, "SPIC": {"biological_target": "T1, SPIC (Homo sapiens, UniProt Q8N5J4 1-248)", "T1 sequence": "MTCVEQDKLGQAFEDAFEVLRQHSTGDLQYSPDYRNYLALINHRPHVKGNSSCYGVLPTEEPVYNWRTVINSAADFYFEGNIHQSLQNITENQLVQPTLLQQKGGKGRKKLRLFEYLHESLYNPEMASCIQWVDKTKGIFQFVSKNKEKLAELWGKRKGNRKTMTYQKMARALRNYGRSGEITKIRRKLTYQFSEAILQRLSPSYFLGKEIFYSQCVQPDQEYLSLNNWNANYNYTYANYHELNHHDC", "conditions": "protein: recombinant; tags: N-terminal GST; dsDNA, one strand shown", "procedure,_shortened": "as §1"}, "CRX": {"biological_target": "CRX (Homo sapiens, UniProt O43186 1-299)", "sequence (O43186 whole entry)": "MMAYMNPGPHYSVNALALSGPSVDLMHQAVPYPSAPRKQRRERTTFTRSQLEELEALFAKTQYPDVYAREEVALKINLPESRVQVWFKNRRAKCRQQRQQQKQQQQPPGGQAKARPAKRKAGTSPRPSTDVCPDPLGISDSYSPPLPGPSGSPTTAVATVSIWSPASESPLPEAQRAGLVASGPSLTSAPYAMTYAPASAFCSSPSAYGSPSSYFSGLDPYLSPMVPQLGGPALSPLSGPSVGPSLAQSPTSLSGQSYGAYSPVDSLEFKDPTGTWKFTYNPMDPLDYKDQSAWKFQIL", "conditions": "protein: recombinant; tags: N-terminal GST; dsDNA, one strand shown", "procedure,_shortened": "as §1"}, "ELK4": {"biological_target": "T2, ELK4 (Homo sapiens, UniProt P28324-2 1-405)", "T2 sequence": "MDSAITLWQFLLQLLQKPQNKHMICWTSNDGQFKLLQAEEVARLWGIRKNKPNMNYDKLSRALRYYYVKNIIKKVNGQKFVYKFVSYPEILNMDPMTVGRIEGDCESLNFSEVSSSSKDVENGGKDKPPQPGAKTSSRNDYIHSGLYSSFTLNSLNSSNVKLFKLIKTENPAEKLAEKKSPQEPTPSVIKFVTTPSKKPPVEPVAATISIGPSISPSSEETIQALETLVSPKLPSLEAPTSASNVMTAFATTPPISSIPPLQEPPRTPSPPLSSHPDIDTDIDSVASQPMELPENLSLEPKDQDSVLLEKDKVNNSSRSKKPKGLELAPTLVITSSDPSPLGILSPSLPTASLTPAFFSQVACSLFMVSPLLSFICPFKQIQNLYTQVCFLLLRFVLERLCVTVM", "conditions": "protein: recombinant; tags: N-terminal GST; dsDNA, one strand shown", "procedure,_shortened": "as §1"}, "GABPA": {"biological_target": "T3, GABPA (Homo sapiens, UniProt Q06546 1-454)", "T3 sequence": "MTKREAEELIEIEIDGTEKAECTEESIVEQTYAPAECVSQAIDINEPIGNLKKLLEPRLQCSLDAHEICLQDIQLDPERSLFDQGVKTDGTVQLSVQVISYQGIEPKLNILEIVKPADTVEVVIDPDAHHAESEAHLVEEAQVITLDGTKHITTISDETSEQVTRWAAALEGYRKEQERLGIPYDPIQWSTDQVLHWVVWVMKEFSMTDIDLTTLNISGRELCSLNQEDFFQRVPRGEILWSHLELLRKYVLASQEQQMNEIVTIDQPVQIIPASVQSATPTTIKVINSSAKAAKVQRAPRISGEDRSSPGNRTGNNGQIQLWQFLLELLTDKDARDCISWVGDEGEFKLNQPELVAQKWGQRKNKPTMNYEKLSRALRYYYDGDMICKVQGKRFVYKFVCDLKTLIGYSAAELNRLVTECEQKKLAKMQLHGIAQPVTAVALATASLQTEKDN", "conditions": "protein: recombinant; tags: N-terminal GST; dsDNA, one strand shown", "procedure,_shortened": "as §1"}, "ERG": {"biological_target": "T4, ERG (Homo sapiens, UniProt P11308 1-479)", "T4 sequence": "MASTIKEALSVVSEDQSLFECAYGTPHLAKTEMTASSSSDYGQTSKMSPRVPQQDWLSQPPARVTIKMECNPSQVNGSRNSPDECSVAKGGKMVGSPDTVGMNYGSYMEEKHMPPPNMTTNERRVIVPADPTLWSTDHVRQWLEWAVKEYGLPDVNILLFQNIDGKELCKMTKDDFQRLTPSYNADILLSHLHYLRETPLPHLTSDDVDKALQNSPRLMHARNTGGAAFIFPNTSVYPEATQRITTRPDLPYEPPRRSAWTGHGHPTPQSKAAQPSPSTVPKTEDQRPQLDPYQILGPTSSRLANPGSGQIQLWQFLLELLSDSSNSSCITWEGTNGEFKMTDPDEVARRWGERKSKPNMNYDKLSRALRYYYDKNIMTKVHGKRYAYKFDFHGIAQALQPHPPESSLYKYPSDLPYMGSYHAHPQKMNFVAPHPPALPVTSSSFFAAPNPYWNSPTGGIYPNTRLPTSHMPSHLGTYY", "conditions": "protein: recombinant; tags: N-terminal GST; dsDNA, one strand shown", "procedure,_shortened": "as §1"}, "FEV": {"biological_target": "T5, FEV (Homo sapiens, UniProt Q99581 1-238)", "T5 sequence": "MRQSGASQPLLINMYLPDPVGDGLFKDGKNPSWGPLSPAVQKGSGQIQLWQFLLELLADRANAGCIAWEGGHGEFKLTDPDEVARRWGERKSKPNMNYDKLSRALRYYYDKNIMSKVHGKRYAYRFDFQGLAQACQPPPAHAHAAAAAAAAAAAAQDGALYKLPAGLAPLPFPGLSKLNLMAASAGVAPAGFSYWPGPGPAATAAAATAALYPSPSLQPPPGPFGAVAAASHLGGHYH", "conditions": "protein: recombinant; tags: N-terminal GST; dsDNA, one strand shown", "procedure,_shortened": "as §1"}, "ETV1": {"biological_target": "ETV1 (Homo sapiens, UniProt P50549 1-477)", "sequence (P50549 whole entry)": "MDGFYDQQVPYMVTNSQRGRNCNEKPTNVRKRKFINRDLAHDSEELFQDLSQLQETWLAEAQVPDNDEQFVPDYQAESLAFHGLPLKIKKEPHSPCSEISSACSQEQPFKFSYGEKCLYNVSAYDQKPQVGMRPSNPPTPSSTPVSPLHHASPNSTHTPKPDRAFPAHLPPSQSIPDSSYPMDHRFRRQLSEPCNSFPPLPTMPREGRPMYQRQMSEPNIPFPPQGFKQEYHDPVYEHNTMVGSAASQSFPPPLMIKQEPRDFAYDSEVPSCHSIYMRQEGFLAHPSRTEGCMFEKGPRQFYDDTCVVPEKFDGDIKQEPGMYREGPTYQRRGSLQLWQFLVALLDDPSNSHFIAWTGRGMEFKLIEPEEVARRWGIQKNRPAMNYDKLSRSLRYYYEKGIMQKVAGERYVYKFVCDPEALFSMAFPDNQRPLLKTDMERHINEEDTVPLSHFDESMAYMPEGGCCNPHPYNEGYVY", "conditions": "protein: recombinant; tags: N-terminal GST; dsDNA, one strand shown", "procedure,_shortened": "as §1"}, "ERF": {"biological_target": "T6, ERF (Homo sapiens, UniProt P50548 1-548)", "T6 sequence": "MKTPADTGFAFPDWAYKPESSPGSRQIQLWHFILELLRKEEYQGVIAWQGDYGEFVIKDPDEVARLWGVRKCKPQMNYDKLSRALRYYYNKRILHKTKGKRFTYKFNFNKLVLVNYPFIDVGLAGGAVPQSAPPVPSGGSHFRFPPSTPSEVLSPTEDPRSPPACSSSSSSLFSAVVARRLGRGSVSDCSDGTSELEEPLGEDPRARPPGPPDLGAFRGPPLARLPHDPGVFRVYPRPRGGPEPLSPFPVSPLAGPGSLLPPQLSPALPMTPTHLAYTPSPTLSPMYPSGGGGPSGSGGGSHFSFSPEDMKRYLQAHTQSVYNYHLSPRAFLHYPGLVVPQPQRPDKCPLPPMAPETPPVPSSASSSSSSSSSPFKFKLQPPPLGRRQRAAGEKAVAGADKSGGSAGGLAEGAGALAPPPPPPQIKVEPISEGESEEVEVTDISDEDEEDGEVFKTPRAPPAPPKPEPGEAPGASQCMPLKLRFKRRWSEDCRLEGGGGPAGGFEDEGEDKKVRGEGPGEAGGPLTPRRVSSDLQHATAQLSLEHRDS", "conditions": "protein: recombinant; tags: N-terminal GST; dsDNA, one strand shown", "procedure,_shortened": "as §1"}, "ETV3L": {"biological_target": "T7, ETV3L (Homo sapiens, UniProt Q6ZN32 1-361)", "T7 sequence": "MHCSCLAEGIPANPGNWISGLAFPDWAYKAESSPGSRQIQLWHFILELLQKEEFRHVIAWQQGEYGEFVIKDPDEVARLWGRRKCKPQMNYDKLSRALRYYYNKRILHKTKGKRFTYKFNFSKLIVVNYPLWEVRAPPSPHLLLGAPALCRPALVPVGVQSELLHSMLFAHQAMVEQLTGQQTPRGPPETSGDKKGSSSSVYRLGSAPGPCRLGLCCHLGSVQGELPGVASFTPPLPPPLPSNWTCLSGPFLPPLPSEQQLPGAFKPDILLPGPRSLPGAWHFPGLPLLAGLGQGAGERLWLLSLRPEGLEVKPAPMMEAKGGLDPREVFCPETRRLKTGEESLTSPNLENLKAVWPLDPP", "conditions": "protein: recombinant; tags: N-terminal GST; dsDNA, one strand shown", "procedure,_shortened": "as §1"}, "ETS2": {"biological_target": "T8, ETS2 (Homo sapiens, UniProt P15036 1-469)", "T8 sequence": "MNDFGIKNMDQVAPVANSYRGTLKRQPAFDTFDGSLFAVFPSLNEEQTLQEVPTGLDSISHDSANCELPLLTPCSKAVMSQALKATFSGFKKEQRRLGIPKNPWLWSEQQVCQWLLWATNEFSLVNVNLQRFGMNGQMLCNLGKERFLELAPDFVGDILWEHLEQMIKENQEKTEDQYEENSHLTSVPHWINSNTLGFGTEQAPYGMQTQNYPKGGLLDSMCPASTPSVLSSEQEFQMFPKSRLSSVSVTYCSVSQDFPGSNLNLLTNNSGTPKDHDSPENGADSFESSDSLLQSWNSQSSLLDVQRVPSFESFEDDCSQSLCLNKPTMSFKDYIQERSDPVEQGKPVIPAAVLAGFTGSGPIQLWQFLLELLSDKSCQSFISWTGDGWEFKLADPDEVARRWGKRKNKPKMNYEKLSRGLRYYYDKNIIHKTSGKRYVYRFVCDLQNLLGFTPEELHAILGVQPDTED", "conditions": "protein: recombinant; tags: N-terminal GST; dsDNA, one strand shown", "procedure,_shortened": "as §1"}, "ETV7": {"biological_target": "T9, ETV7 (Homo sapiens, UniProt Q9Y603 1-341)", "T9 sequence": "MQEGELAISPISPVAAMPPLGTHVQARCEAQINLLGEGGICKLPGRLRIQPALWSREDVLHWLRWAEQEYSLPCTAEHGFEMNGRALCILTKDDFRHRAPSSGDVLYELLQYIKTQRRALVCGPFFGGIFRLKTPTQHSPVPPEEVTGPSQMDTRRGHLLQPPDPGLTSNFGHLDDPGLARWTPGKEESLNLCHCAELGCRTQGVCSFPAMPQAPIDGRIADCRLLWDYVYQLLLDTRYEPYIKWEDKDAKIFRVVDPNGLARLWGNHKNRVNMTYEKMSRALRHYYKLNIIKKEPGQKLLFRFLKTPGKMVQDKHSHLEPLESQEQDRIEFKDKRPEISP", "conditions": "protein: recombinant; tags: N-terminal GST; dsDNA, one strand shown", "procedure,_shortened": "as §1"}}, "data": [{"sequence": "TCGAAG", "values": [{"measurement": "binding signal", "setting": "HSF1", "value": "1.57 fold enrichment (6-mer frequency, TF over GST control)"}, {"measurement": "binding signal", "setting": "SPIC", "value": "1.02 fold enrichment (6-mer frequency, TF over GST control)"}, {"measurement": "binding signal", "setting": "CRX", "value": "1.09 fold enrichment (6-mer frequency, TF over GST control)"}]}, {"sequence": "TTAGTG", "values": [{"measurement": "binding signal", "setting": "HSF1", "value": "1.3 fold enrichment (6-mer frequency, TF over GST control)"}, {"measurement": "binding signal", "setting": "ELK4", "value": "1.11 fold enrichment (6-mer frequency, TF over GST control)"}, {"measurement": "binding signal", "setting": "CRX", "value": "1.89 fold enrichment (6-mer frequency, TF over GST control)"}]}, {"sequence": "TTAGGC", "values": [{"measurement": "binding signal", "setting": "GABPA", "value": "1.02 fold enrichment (6-mer frequency, TF over GST control)"}, {"measurement": "binding signal", "setting": "ERG", "value": "1.03 fold enrichment (6-mer frequency, TF over GST control)"}, {"measurement": "binding signal", "setting": "FEV", "value": "1 fold enrichment (6-mer frequency, TF over GST control)"}, {"measurement": "binding signal", "setting": "HSF1", "value": "1.37 fold enrichment (6-mer frequency, TF over GST control)"}, {"measurement": "binding signal", "setting": "SPIC", "value": "1.08 fold enrichment (6-mer frequency, TF over GST control)"}, {"measurement": "binding signal", "setting": "CRX", "value": "2.06 fold enrichment (6-mer frequency, TF over GST control)"}, {"measurement": "binding signal", "setting": "ETV1", "value": "1.03 fold enrichment (6-mer frequency, TF over GST control)"}, {"measurement": "binding signal", "setting": "ERF", "value": "1.02 fold enrichment (6-mer frequency, TF over GST control)"}, {"measurement": "binding signal", "setting": "ETV3L", "value": "1.01 fold enrichment (6-mer frequency, TF over GST control)"}, {"measurement": "binding signal", "setting": "ETS2", "value": "1.01 fold enrichment (6-mer frequency, TF over GST control)"}, {"measurement": "binding signal", "setting": "ETV7", "value": "1.16 fold enrichment (6-mer frequency, TF over GST control)"}]}]}
